High-throughput results (PubChem BioAssay)
Hits are enriched below; roughly 0.49% of the tested compounds scored in any of these assays.
EPAC1 antagonist = antagonists of human EPAC1. Potency, µM (series often up to 115 µM), for the others: at the highest dose activity change, negative = inhibition, hits mostly inhibitors. 0.14% of 360,000 active. O95398. AID 720709. EPAC1 GEF assay, Rap1b-BODIPY-GDP exchange fluorescence;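 also: plate controls were vehicle for no effect and positive control for full effect; nearly all actives have a fitted effect of over 50% in size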
USP1 inh = inhibitors of human USP1/UAF1 deubiquitinase | O94782 | AID 743255 | Potency, µM (series often up to 57.1 µM), for the others: at the highest dose activity change, negative = inhibition, hits mostly inhibitors | recombinant USP1/UAF1, Ub-Rhodamine cleavage fluorescence | 0.23% of 390,000 active; also: % is scaled to controls: 0 for no effect and ±100 for the full control effect; nearly all actives have a fitted effect of over 60% in size
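USP1/UAF1 complex at 1 nM was preincubated with compound for 15 min at room temperature, then Ub-Rho substrate (150nM final) was added. Fluorescence (480/540 nm) was read kinetically, 6 reads every 60 seconds.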
EPAC2 agonist = activates human EPAC2 exchange factor; 0.079% of 360,000 active; Potency, µM (highest dose often 154 µM), inactives show top-dose activation, hits mostly activators; EPAC2 activation, biochemical qHTS; response scale: 100% = 6.5 mM cAMP response; also: nearly all actives have a fitted effect of over 50% in size
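qHTS, titration series. 100 nM EPAC2 / 250 nM Rap1B-BODIPY-GDP / 50 uM GDP; RT; ex 480/em 540 nm, 5-min reads to 30 min. Norm. to 6.5 mM cAMP = activation.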
EPAC2 antag = antagonists of human EPAC2; Q8WZA2; EPAC2 GEF exchange of Rap1B-BODIPY-GDP, fluorescence; Potency, µM (titrated, usually from 114 µM), without a hit: top-dose activity, negative = inhibition, hits mostly inhibitors; 0.18% of 360,000 active; AID 720708; also: % is scaled to controls: 0 for no effect and ±100 for the full control effect; nearly all actives have a fitted effect of over 45% in size
EPAC1 agonist = activates human EPAC1 exchange factor | O95398 | EPAC1 agonist qHTS, biochemical assay; response scale: 100% = response to 6.5 mM cAMP | Potency, µM (titrated, usually from 154 µM), without a hit: top-dose activation, actives largely listed as activators | 0.073% of 360,000 active | AID 720707; also: nearly all actives have a fitted effect of over 60% in size
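EPAC1 100 nM, Rap1B–BODIPY-GDP 250 nM, unlabeled GDP 50 uM; compound titration; 5 min RT; kinetic read ex480/em540 at 5-min intervals ×30 min; data normalized to 6.5 mM cAMP agonist control.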
* hit, by the source's call; ? = inconclusive; nt = not tested or not shown. Calls follow the shape of the dose curve; as a rule, active = well fitted curve in the direction sought with a large enough effect; inconclusive = small, poorly fitted or top-dose-only effect, or another doubt; inactive = no such curve, though single readings can be large; an effect the other way counts as inactive or inconclusive. Potency is read from the fitted curve at half-maximal effect.

SMILES	EPAC1 antagonist	USP1 inh	EPAC2 agonist	EPAC2 antag	EPAC1 agonist
CC(=O)c1ccc2c(c1)C1C=CCC1C(C(=O)O)N2 (stereo not given)	50µM*	32µM*	3%	4%	0%
COC(=O)c1ccc(NC(=O)CCn2cnnn2)c(C)c1	nt	-30%	nt	nt	nt
CCCN1C(=O)S/C(=C\c2ccc(N3CCOCC3)o2)C1=O	46%	25µM*	?	6%	?
CCOc1cc(/C=C2/SC(=S)NC2=O)ccc1OC(=O)c1ccco1	35µM*	-23%	3%	35µM*	3%
CC(=O)OCCn1c(C)[n+](CCOC(C)=O)c2cc(Cl)c(Cl)cc21	-4%	-20%	-2%	2%	1%
CC(C)c1nnc(N2C(=O)C(O)=C(C(=O)c3cccs3)C2c2ccccc2)s1 (stereo not given)	3%	-12%	-12%	0%	-10%
CCOC(=O)c1c(SCC(=O)Nc2nc3ccc(C)cc3s2)nc(=O)[nH]c1C	nt	-18%	nt	nt	nt
CN(C1=C(NC(=O)c2ccccc2)C(=O)c2ccccc2C1=O)C1CCS(=O)(=O)C1 (stereo not given)	-17%	10µM*	-9%	-23%	-30%
Cc1ccc(C2CC(c3cccs3)=NN2C(=O)c2ccco2)o1 (stereo not given)	-13%	-24%	10%	28µM*	12%
O=c1c(N2CCN(c3cccc(Cl)c3)CC2)csc2ccccc12	nt	-21%	nt	nt	nt
Cc1ccc(N2C(=O)[C@@H]3[C@H](C2=O)C2c4ccccc4C=CN2[C@@H]3C(=O)c2ccco2)cc1 (stereo not given in full)	-9%	16µM*	-7%	-8%	5%
OCC[n+]1ccc(/C=C/c2c[nH]c3ccccc23)cc1	29%	28µM*	?	67%	?
CC(=O)NC(c1ccccc1)c1cc(Cl)c2cccnc2c1O (stereo not given)	1%	-9%	7%	40µM*	-2%
Cc1ccc(N2C(=O)c3cccc4c([N+](=O)[O-])ccc(c34)C2=O)c2cccnc12	-27%	-6%	2%	11%	-1%
CC1CC(C)CN(C(=O)c2cccc(S(=O)(=O)Nc3cc(C(F)(F)F)ccc3Cl)c2)C1 (stereo not given)	50µM*	?	-14%	50µM*	-13%
Cc1cccc(NC(=O)CN2C(=O)S/C(=C\c3ccc(O)c([N+](=O)[O-])c3)C2=O)c1	?	-13%	-4%	-18%	-6%
CCCN(CC(=O)Nc1ccccc1C)C(=O)c1cc(C)oc1C	10%	-9%	6%	6%	10%
COc1cc(NC(=S)NCCC(c2ccccc2)c2ccccc2)cc(OC)c1	60%	?	5%	-8%	89µM*
CC1CC(=O)c2c(cc3c(-c4c(O)cc(O)c5c(O)c6c(cc45)OC(C)CC6=O)c(O)cc(O)c3c2O)O1 (stereo not given)	?	32µM*	-22%	26%	-20%
O=C1S/C(=C\c2ccc(O)c([N+](=O)[O-])c2)C(=O)N1c1ccccc1Cl	56µM*	-19%	5%	?	-22%
CCOC(=O)c1sc(NC(=O)c2cc(CC)on2)c(C(=O)OCC)c1C	nt	-13%	nt	nt	nt
CCc1ccccc1Nc1nn2c(=O)c3ccc(C(=O)NC4CCC(C)CC4)cc3nc2s1 (stereo not given)	nt	-29%	nt	nt	nt
Cc1cccc(N2CCN(S(=O)(=O)c3c(C(=O)N4CCC(C)CC4)c(C)n(C)c3C)CC2)c1C	nt	5%	nt	nt	nt
CCOC(=O)C1CCCCN1Cc1cccc(Oc2ccccc2)c1 (stereo not given)	-15%	3%	3%	40µM*	-3%
CCN1/C(=C/C(C)=O)Sc2ccc(OC)cc21	10%	-14%	3%	-1%	2%
Cc1ccc(S(=O)(=O)Nc2ccc3cc([N+](=O)[O-])ccc3c2[N+](=O)[O-])cc1	79µM*	-19%	-5%	50µM*	-2%
CCCn1c(SCc2nc(-c3ccccc3C)no2)nnc1-c1ccc(Cl)cc1	nt	-20%	nt	nt	nt
